Assay outcomes from PubChem BioAssay.
CYP2C9 inh: inhibitors of human CYP2C9 | P11712 | CYP2C9 Supersomes, luciferin-H conversion, luminescence | inhibition, % at 5 µM | 20% of 96,000 active | AID 777;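 active = blocking of liver enzyme CYP2C9 beyond about 50% at 5 µM, limit read from the data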
CYP2C9 act: CYP2C9 (human) activation. recombinant CYP2C9, luciferin-H conversion, luminescence; stronger effect = higher value; factor 1 = untreated enzyme, 0 = blocked. 1.4% of 96,000 active. activation factor at 5 µM. P11712;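 active = activation factor of 2 or more for CYP2C9 at a 5 µM dose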;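 also: 0 = sulfaphenazole-blocked wells and 1 = vehicle-only wells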
sEH act: increases human soluble epoxide hydrolase activity | purified human sEH enzymatic activity, activator screen | activation, % at 2 µM | 0.04% of 91,000 active | AID 717; in the data active = activation above about 37%
Target sequence (P34913 whole entry, looked up): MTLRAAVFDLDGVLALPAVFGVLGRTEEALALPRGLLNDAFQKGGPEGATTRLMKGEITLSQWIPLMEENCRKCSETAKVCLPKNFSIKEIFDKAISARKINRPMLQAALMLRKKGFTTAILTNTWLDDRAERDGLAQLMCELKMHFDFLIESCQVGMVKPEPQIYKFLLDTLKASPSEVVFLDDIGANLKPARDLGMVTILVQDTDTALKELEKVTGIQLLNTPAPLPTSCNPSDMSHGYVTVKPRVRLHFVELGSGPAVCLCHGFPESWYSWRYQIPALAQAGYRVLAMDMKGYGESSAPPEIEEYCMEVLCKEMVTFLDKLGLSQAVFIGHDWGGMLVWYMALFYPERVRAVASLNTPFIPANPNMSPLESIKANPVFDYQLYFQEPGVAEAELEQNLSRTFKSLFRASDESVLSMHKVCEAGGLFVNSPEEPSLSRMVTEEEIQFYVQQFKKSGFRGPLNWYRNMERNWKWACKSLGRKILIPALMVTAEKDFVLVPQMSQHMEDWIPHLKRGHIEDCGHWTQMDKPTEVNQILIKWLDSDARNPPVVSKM
sEH inh: inhibitors of human soluble epoxide hydrolase; P34913; recombinant human sEH enzymatic activity assay; inhibition, % at 2 µM; 0.34% of 91,000 active; AID 707; in the data active = inhibition above about 80%
CYP2C19 inhib: blocks human cytochrome P450 2C19. P33261. CYP2C19 Supersomes, luciferin-H EGE luminescence, 30 min. inhibition, % at 5 µM. 21% of 96,000 active;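 active = CYP2C19 inhibition above a set limit at 5 µM in the primary screen, cut at about 50% in these data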;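 also: plate controls were negative control wells for no effect and 2.5 mM tranylcypromine positive control for full effect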
CYP2C19 activ: cytochrome P450 2C19 (human) activation | AID 1025 | recombinant CYP2C19, luciferin-H EGE luminescence; stronger effect = higher value; 0 = fully inhibited enzyme, 1 = untreated enzyme | 96,000 tested, under 10 active | P33261 | activation factor at 5 µM;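 active = activation factor of at least 2 at 5 µM in the primary screen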;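 also: 0 = wells with 2.5 mM tranylcypromine and 1 = vehicle-only wells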
Starred values were filed as active, the others as inactive; . = no result shown. This is a sample that favours compounds with a hit; in the whole collection about 27% have one here.

SMILES	CYP2C9 inh	CYP2C9 act	sEH act	sEH inh	CYP2C19 inhib	CYP2C19 activ
CN(NC(=O)c1ccc(Cl)cc1)c1nc(-c2ccccc2)nnc1C(F)(F)F	14.2	0.9	3.9	-6.5	26.3	0.7
COc1ccc(NC(=O)CSc2ccc3c(c2)OCCO3)cc1OC	64.2*	0.4	9.9	-8.6	45.6	0.5
Fc1ccc(Oc2cc(N3CCOCC3)nc(-c3ccccc3)n2)c(F)c1	-8.8	1.1	13.6	-11.3	1.2	1
COc1ccc(CNC(=O)C(C)N(Cc2ccco2)C(=O)c2snc(C(N)=O)c2N)cc1 (centres undefined)	63.9*	0.4	-5.4	6.1	84.8*	0.2
CC(=O)O/N=C(/C)c1ncc(C(F)(F)F)cc1N1CCOCC1	14.7	0.9	4.8	-6.3	7.6	0.9
CCS(=O)(=O)Nc1ccc2c(c1)N(C(C)=O)c1ccccc1CC2	70.2*	0.3	1.7	-1.6	25.4	0.7
Cc1ccccc1NC(=S)C1=C(O)c2sccc2N(C)S1(=O)=O	72.3*	0.3	7.5	-4.7	1.8	1
Cc1ccccc1NC(=O)N1CCCC(c2nc(-c3ccc(C(C)C)cc3)no2)C1 (centres undefined)	69.6*	0.3	-27.8	29.3	19.2	0.8
COc1ccc(NC(=O)C2CCCN(S(=O)(=O)c3ccc4c(c3)oc(=O)n4C)C2)cc1OC (centres undefined)	30.6	0.7	2.3	-5.0	54.8*	0.5
O=C(c1cnn2cccnc12)N1CCN(Cc2ccc3c(c2)OCO3)CC1	-3.6	1	-14.4	14.5	11.6	0.9
Cc1cc(C)c(C(=O)OCCNC(=O)c2cccnc2)cc1C	70.7*	0.3	-1.5	2.6	73.8*	0.3
O=C(CN1/C(=C(/O)c2ccccc2)C(=O)c2ccccc2S1(=O)=O)c1ccccc1	48.4	0.5	-7.9	2.5	10.7	0.9
c1cn(CCCNc2ncnc3sc4c(c23)CCC4)cn1	96.8*	0	.	.	100.4*	0
Cc1nc(COC(=O)c2ccc(CO)cc2)cs1	29.6	0.7	-4.7	6.3	64.0*	0.4
CC(C)Oc1ccc(C(CC(=O)O)NC(=O)c2cccs2)cc1 (centres undefined)	54.7*	0.5	-8.6	6.0	-7.4	1.1
COc1ccccc1N/C(=N/S(=O)(=O)c1ccc(Cl)cc1)c1ccccc1	45.8	0.5	7.7	-7.6	73.3*	0.3
CCc1ccc(NC(=O)N(Cc2cccnc2)Cc2ccco2)cc1	87.1*	0.1	-25.0	26.5	97.8*	0
Cc1ccccc1Oc1cccc(C(=O)/C(C#N)=C/N(C)C)c1	79.1*	0.2	-2.8	1.1	89.3*	0.1
Cc1ccc(-c2noc(CCCC(=O)Nc3cccnc3)n2)cc1	34.3	0.7	.	.	-2.3	1
COc1cccc(C(=O)N(C)c2nnc(-c3ccncc3)s2)c1	89.3*	0.1	-9.5	11.1	100.0*	0
COc1ccc(C2=NN(C(=O)CSc3cn(C)c4ccccc34)C(c3ccc(OC)cc3)C2)cc1 (centres undefined)	61.5*	0.4	0.0	1.7	50.5*	0.5
CC(=O)N1CCN(S(=O)(=O)c2ccc(C)cc2)C1C(C)C (centres undefined)	1.4	1	15.7	-14.2	68.8*	0.3
c1cnc(N2CC[N+]3(CCCC3)CC2)nc1	9.4	0.9	15.7	-16.3	2.0	1
CCOC(=O)c1ccc(NC(=O)CCC(=O)OC)cc1	15.0	0.8	12.8	-12.3	18.2	0.8
Cc1cccc(Cn2cnc3c(nnn3Cc3ccccc3F)c2=O)c1	-183.4	2.8*	-7.2	9.2	51.6*	0.5
SMILES	CYP2C9 inh	CYP2C9 act	sEH act	sEH inh	CYP2C19 inhib	CYP2C19 activ
COc1ccc(NC(=O)C(C)N(c2ccc(C)cc2)S(C)(=O)=O)c(OC)c1 (centres undefined)	51.6*	0.5	7.8	-9.8	90.0*	0.1
Cn1c(SCc2nc3ccccc3s2)nnc1-c1cccs1	34.9	0.7	.	.	92.1*	0.1
COc1ccc(NC(=O)c2ccccc2NC(=O)c2ccco2)c(OC)c1	59.2*	0.4	-9.4	9.1	24.0	0.8
Cc1c(C#N)c(N=CN(C)C)c(C(=O)c2ccc(Br)cc2)n1-c1ccc(Cl)cc1	48.6	0.5	1.7	-5.3	22.6	0.8
COc1ccc(N2CCN(CCCNC(=O)CN3CCN(Cc4ccccc4C)C3=O)CC2)cc1	35.9	0.6	-12.5	10.4	6.8	0.9
COc1ccc(OC)c(C2C(C#N)=C(N)Oc3c2c(C)nn3-c2ccc(C)cc2)c1 (centres undefined)	48.4	0.5	-9.8	9.6	12.8	0.9
Cc1ccc(S(=O)(=O)N/N=C2/CC(c3ccccc3)Oc3ccccc32)cc1[N+](=O)[O-] (centres undefined)	99.0*	0	-10.5	12.6	67.3*	0.3
